Records with an inconclusive call do not appear. Activity calls are given as the source filed them. Rule for the calls, unless noted: active = hit-call score of the fitted dose curve at least 0.9, where 1 is the maximum; inactive = score below 0.9.
Legend:
[1] = CCTE_Mundy_HCI_Cortical_Synap_Neur_Matur_NeuriteSpotCountPerNeuriteLength: CCTE's Synaptogenesis and Neurite Maturation Assay in rat cortical cells for Neurite Spot Count per Neurite Length, Mundy Lab (AID 2284210)
Method in brief: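 Neurite-associated synapse density (synaptophysin puncta per unit neurite length) is measured by fluorescence high-content imaging in rat cortical cultures treated from DIV 7 and fixed at DIV 12, with DMSO as negative control.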

[2] = CCTE_Mundy_HCI_Cortical_NOG_NeuriteLength: CCTE's Neurite Outgrowth Assay in rat cortical cells for Neurite Length, Mundy Lab (AID 2284213);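 for AC50: neurites imaged about 48 to 50 h after chemical exposure began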
Method in brief: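 First, rat primary cortical cells were plated and, 2 h later, given test chemical as a 1/10 dilution. Finally, βIII-tubulin immunostaining enabled automated imaging of neurite length.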

[3] = CCTE_Mundy_HCI_Cortical_Synap_Neur_Matur_NeuriteLength: CCTE's Synaptogenesis and Neurite Maturation Assay in rat cortical cells for Neurite Length, Mundy Lab (AID 2284214)
Method in brief: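 Read-out: high-content imaging of MAP2-labelled neurites, with synaptophysin and Hoechst co-stain, in rat cortical cultures fixed at DIV 12. Activity fitted in positive direction relative to DMSO baseline.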

[4] = CCTE_Mundy_HCI_Cortical_Synap_Neur_Matur_NeuriteSpotCountPerNeuron: CCTE's Synaptogenesis and Neurite Maturation Assay in rat cortical cells for Neurite Spot Count per Neuron Count, Mundy Lab (AID 2284215)
Method in brief: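 Read-out: neurite-associated synaptophysin puncta per neuron, imaged by high-content analysis after MAP2, synaptophysin and Hoechst staining. Rat primary cortical cultures, dosed DIV 7 through DIV 12; DMSO served as baseline.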

[5] = CCTE_Mundy_HCI_Cortical_Synap_Neur_Matur_SynapseCount: CCTE's Synaptogenesis and Neurite Maturation Assay in rat cortical cells for Synapse Count, Mundy Lab (AID 2284218)
Method in brief: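 Read-out: synapse number per neuron, automated high-content imaging of fixed cells immunostained for MAP2 and synaptophysin plus Hoechst nuclei. Rat primary cortical cultures, AraC at DIV 5, chemical dosing DIV 7–12. Positive-direction fit relative to DMSO.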

[6] = CCTE_Mundy_HCI_Cortical_Synap_Neur_Matur_CellBodySpotCount: CCTE's Synaptogenesis and Neurite Maturation Assay in rat cortical cells for Cell Body Spot Count, Mundy Lab (AID 2284223)
Method in brief: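 Read-out: cell body-associated synaptophysin puncta per neuron, imaged after MAP2, synaptophysin and Hoechst staining. Rat cortical cells, AraC DIV 5, chemical dosing DIV 7, fixation DIV 12. Activity fitted in positive direction relative to DMSO baseline.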

[7] = CCTE_Mundy_HCI_Cortical_NOG_NeuronCount: CCTE's Neurite Outgrowth Assay in rat cortical cells for Neuron Count, Mundy Lab (AID 2284236; active = hit-call score of the fitted dose curve at least 0.9, where 1 is the maximum;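 note: neurons counted by imaging betaIII-tubulin and Hoechst stained cortical cells; cells exposed to compound for about 48 hours before fixation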)
Method in brief: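 Read-out: neuron number by high-content imaging of betaIII-tubulin (Alexa Fluor-488) and Hoechst-labelled rat primary cortical cells.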

[8] = CCTE_Mundy_HCI_hNP1_Casp3_7: CCTE's Caspase-Glo 3/7 Assay in human neuroprogenitor cells for Apoptosis, Mundy Lab (AID 2284240)
Method in brief: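 Neuroepithelial-lineage stem cells from WA09 embryonic cells were treated with chemicals after 40–44 h of culture. Twenty-four hours later, caspase-3/7 activation was detected luminescently after a 30 min room-temperature reagent step, with DMSO as baseline.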

[9] = IUF_NPC1b_proliferation_BrdU_72hr: Leibniz Research Institute for Environmental Medicine (IUF) 72-hour Neural Progenitor Cell Bromodeoxyuridine (BrdU) Proliferation Assay (NPC1b) (AID 2284207)
Method in brief: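 Neural progenitor spheres of human fetal origin are treated for three days; BrdU added for the last 16 h is quantified by luminescence ELISA, with DMSO as baseline and EGF/FGF omission as positive control.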

[10] = IUF_NPC1a_proliferation_area_72hr: Leibniz Research Institute for Environmental Medicine (IUF) 72-hour Neural Progenitor Cell Proliferation Area Assay (NPC1a) (AID 2284208)
Method in brief: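 hNPC spheres (human fetal cortex, GW 16-19), one per poly-Hema U-bottom well; EGF+FGF medium; dosed day 0, no re-dosing; 72 h, 37C, 5% CO2; phase-contrast sphere area; DMSO = baseline; minus-GF = positive ctrl.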

[11] = IUF_NPC1_viability_72hr: Viability Assessment at 72 hours in the Leibniz Research Institute for Environmental Medicine (IUF) Neural Progenitor Cell Proliferation Assay (NPC1) (AID 2284209)
Method in brief: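 Alamar blue fluorescence (RFU) after 72 h exposure, normalized to DMSO baseline. hNPC spheres from GW 16-19 fetal cortex, single sphere per well in growth-factor medium; no compound renewal.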

[12] = IUF_NPC2c_oligodendrocyte_migration_120hr: Leibniz Research Institute for Environmental Medicine (IUF) 120-hour Neural Progenitor Cell Migration Assay for Oligodendrocyte Migration (NPC2c) (AID 2284297);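 note: O4-positive oligodendrocyte migration distance divided by radial glia migration distance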
Method in brief: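 hNPC spheres (GW 16-19 cortex), PDL/laminin, DMEM/F12 3:1 + 1% N2, 37C. Dosing day 0–5, half feed day 3, DMSO ≤0.1%. Fixed 120 h; O4 ICC + Hoechst, HCI. Readout: mean oligodendrocyte distance from sphere edge / radial glia distance.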

[13] = IUF_NPC2a_radial_glia_migration_120hr: Leibniz Research Institute for Environmental Medicine (IUF) 120-hour Neural Progenitor Cell Migration Assay for Radial Glia Migration (NPC2a) (AID 2284298)
Method in brief: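 Hoechst-stained nuclei imaged at 120 h; algorithm maps sphere core by densest nuclei, sets migration edge at density threshold, gives radial glia migration distance (um) per well vs DMSO. hNPC spheres (0.3 mm), PDL/laminin, DMEM/F12 3:1 + 1% N2.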

[14] = IUF_NPC2a_radial_glia_migration_72hr: Leibniz Research Institute for Environmental Medicine (IUF) 72-hour Neural Progenitor Cell Migration Assay for Radial Glia Migration (NPC2a) (AID 2284299)
Method in brief: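 Readout: mean of four manual brightfield measurements of radial glia migration distance (um) at 72 h. hNPC spheres (0.3 mm) exposed to 7 compound concentrations plus solvent control on PDL/laminin, 37C, 5% CO2; activity fitted relative to DMSO.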

[15] = IUF_NPC2b_neuronal_migration_120hr: Leibniz Research Institute for Environmental Medicine (IUF) 120-hour Neural Progenitor Cell Migration Assay for Neuron Migration (NPC2b) (AID 2284300)
Method in brief: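 hNPC spheres, PDL/laminin, DMEM:F12 3:1 + 1% N2, 37C/5% CO2; 7 concentrations + solvent control (DMSO ≤0.1%), 5 d exposure, half-feed day 3. Fix 120 h, TUBB3 ICC, HCI: mean neuron migration distance ÷ glia distance.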

[16] = IUF_NPC3_neuronal_differentiation_120hr: Leibniz Research Institute for Environmental Medicine (IUF) 120-hour Neuronal Differentiation Assay (NPC3) (AID 2284301)
Method in brief: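 Neuronal differentiation of primary human neural progenitors measured by high-content imaging: percent TUBB3+ of Hoechst+ nuclei within migrated area at 120 h, seven-point serial dilution plus solvent control, gain or loss relative to DMSO.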

[17] = IUF_NPC2-5_cytotoxicity_72hr: Cytotoxicity Assessment at 72 hours in the Leibniz Research Institute for Environmental Medicine (IUF) Neural Progenitor Cell Migration and Differentiation Assay for Cytotoxicity (NPC2-5) (AID 2284306; active = hit-call score of the fitted dose curve at least 0.9, where 1 is the maximum;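 note: LDH release into supernatant measured by resorufin fluorescence marking membrane damage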)
Method in brief: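 Primary human neural progenitor spheres migrate and differentiate on laminin. Compound is present from the start of differentiation, with DMSO kept at or below 0.1%. At 72 h, supernatant LDH is quantified fluorometrically, with values fitted in the positive direction.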

[18] = IUF_NPC2-5_cytotoxicity_120hr: Cytotoxicity Assessment at 120 hours in the Leibniz Research Institute for Environmental Medicine (IUF) Neural Progenitor Cell Migration and Differentiation Assay (NPC2-5) (AID 2284307; active = hit-call score of the fitted dose curve at least 0.9, where 1 is the maximum)
Method in brief: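 hNPC spheres on PDL/laminin, N2 medium, 37C; 7 concs + solvent control, DMSO ≤0.1%; 5-day exposure, half medium changed day 3. LDH in supernatant at 120 h, resazurin→resorufin fluorescence, gain-of-signal.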

[19] = IUF_NPC2-5_cell_number_120hr: Cell Number Assessment at 120 hours in the Leibniz Research Institute for Environmental Medicine (IUF) Neural Progenitor Cell Migration and Differentiation Assay (NPC2-5) (AID 2284308);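 note: count of Hoechst-stained nuclei in migration zone around plated human neural progenitor spheres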
Method in brief: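 Hoechst-stained nuclei within the migration area were counted by automated high content imaging after 120 h. Single hNPC spheres differentiated on poly-D-lysine/laminin in DMEM/F12 (3:1) with 1% N2, compound present throughout, DMSO ≤0.1%.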

[20] = IUF_NPC2-5_viability_120hr: Viability Assessment at 120 hours in the Leibniz Research Institute for Environmental Medicine (IUF) Neural Progenitor Cell Migration and Differentiation Assay (NPC2-5) (AID 2284312)
Method in brief: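 Human fetal (GW 16-19) neural progenitor spheres of 0.3 mm were plated on poly-D-lysine/laminin in N2 differentiation medium and exposed from day 0 for 120 h, with half-medium refresh at day 3. Viability was read as alamar blue resazurin-to-resorufin fluorescence against DMSO.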

Measured: AC50

O.O.O.O.O.[Cd+2].[Cd+2].[Cl-].[Cl-].[Cl-].[Cl-]
active: [1] 4.37 µM | [2] 30.8 µM | [3] 1.84 µM | [4] 1.62 µM | [5] 1.67 µM | [7] 76.6 µM | [8] 50 µM
inactive: [6]

[CH3][Sn]([CH3])[CH3]
inactive: [1] | [6] | [7]
active: [2] 1.78 µM | [3] 2.41 µM | [4] 1.77 µM | [5] 1.79 µM | [8] 5 µM

CCOP(=S)(OCC)SCS(=O)C(C)(C)C (stereo unspecified)
inactive: [10] | [11] | [1] | [2] | [3] | [4] | [5] | [6] | [8] | [12] | [13] | [14] | [15] | [16] | [17] | [18] | [19] | [20]
active: [9] 2.34 µM

CC1(C)C(C=C(Cl)Cl)[C@H]1C(=O)O[C@H](C#N)c1cccc(Oc2ccccc2)c1 (stereo partly specified)
inactive: [9] | [10] | [11] | [12] | [13] | [14] | [15] | [16] | [17] | [18] | [19] | [20]

CCOP(=O)(OCC)OC(Cl)C(Cl)(Cl)Cl (stereo unspecified)
active: [1] 49.6 µM | [19] 36 µM
inactive: [9] | [10] | [11] | [2] | [3] | [4] | [5] | [6] | [7] | [8] | [12] | [13] | [14] | [15] | [16] | [17] | [18] | [20]

O=[As]O
inactive: [1] | [12] | [14] | [15] | [16] | [17] | [18] | [19] | [20]
active: [9] 2.03 µM | [11] 2.96 µM | [2] 2.48 µM | [3] 6.45 µM | [4] 5 µM | [5] 5 µM | [6] 5 µM | [7] 3.59 µM | [8] 3.8 µM | [13] 0.805 µM

CC1(C)[C@H](C=C(Cl)Cl)[C@H]1C(=O)OCc1c(F)c(F)cc(F)c1F
inactive: [10] | [11] | [12] | [13] | [14] | [15] | [16] | [17] | [18] | [19] | [20]
active: [9] 0.897 µM | [1] 12.9 µM | [2] 78.2 µM | [3] 9.91 µM | [4] 9.68 µM | [5] 9.74 µM | [6] 12.8 µM | [7] 50 µM | [8] 26.7 µM
